# Results as given in the supplement of paper PMC3616981.
# ± gives the standard deviation of the averaged measurements.
# Experiments:
# [1] = compound: CC(C)c1cccc(C(C)C)c1N1C(=O)c2ccc(O)cc2C1=O; test: BioMAP readout fold decrease vs vehicle (vehicle/treated); higher = stronger decrease of the readout vs vehicle (values <1 mean increase)
# Description: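 BioSeek BioMAP human primary cell (co-)culture systems (3C, 4H, LPS, SAg, BE3C, CASM3C, hDFCGF, KF3CT) treated with 5HPP-33 at 1.48, 4.44, 13.3 and 40 µM. Read-outs are protein levels by ELISA, proliferation and SRB total protein. Duplicate rows per assay are averaged as replicates. Tested in ToxCast Phase II for this study; exposure time not stated.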
# [2] = compound: CC(C)c1cccc(C(C)C)c1N1C(=O)c2ccc(O)cc2C1=O; test: reporter fold induction vs vehicle; higher = higher reporter activity
# Summary of the method: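 Multiplexed cellular biosensor reporter system with cis response-element and trans nuclear-receptor transcription factor reporter constructs (48 cis, 25 trans) and homogeneous detection, tested in ToxCast Phase II at 8 concentrations (0.091–200 µM). Reporter activity is given as fold induction relative to vehicle control. Replicates were averaged where present.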
# 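For BioMAP readout fold decrease vs vehicle (vehicle/treated) in this document: Co-cultures of keratinocytes, bronchial epithelial and smooth muscle cells, fibroblasts, HUVECs and PBMCs under stimuli like LPS, TNF-α, IFN-γ, IL-1β, TGF-β or EGF, SRB reflecting cytotoxicity.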
target,measurement,setting,value
3C_VCAM1,BioMAP readout fold decrease,[1]; 1.48 µM,1.05 ± 0.029
same,BioMAP readout fold decrease,[1]; 4.44 µM,1.15 ± 0.027
same,BioMAP readout fold decrease,[1]; 13.3 µM,1.33 ± 0.03
same,BioMAP readout fold decrease,[1]; 40 µM,2.03 ± 0.072
CASM3C_HLADR,BioMAP readout fold decrease,[1]; 1.48 µM,0.895 ± 0.021
same,BioMAP readout fold decrease,[1]; 4.44 µM,0.797 ± 0.061
same,BioMAP readout fold decrease,[1]; 13.3 µM,1.41 ± 0.07
same,BioMAP readout fold decrease,[1]; 40 µM,2.61 ± 0.45
CASM3C_SAA,BioMAP readout fold decrease,[1]; 1.48 µM,1.02 ± 0.09
same,BioMAP readout fold decrease,[1]; 4.44 µM,1.12 ± 0.018
same,BioMAP readout fold decrease,[1]; 13.3 µM,1.094 ± 0.0048
same,BioMAP readout fold decrease,[1]; 40 µM,1.72 ± 0.1
CASM3C_MCP1,BioMAP readout fold decrease,[1]; 1.48 µM,1.07 ± 0.045
same,BioMAP readout fold decrease,[1]; 4.44 µM,1.137 ± 0.0029
same,BioMAP readout fold decrease,[1]; 13.3 µM,1 ± 0.016
same,BioMAP readout fold decrease,[1]; 40 µM,0.9734 ± 0.002
SAg_MIG,BioMAP readout fold decrease,[1]; 1.48 µM,1.05 ± 0.017
same,BioMAP readout fold decrease,[1]; 4.44 µM,1.04 ± 0.012
same,BioMAP readout fold decrease,[1]; 13.3 µM,1.07 ± 0.034
same,BioMAP readout fold decrease,[1]; 40 µM,7.73 ± 1.1
BE3C_SRB,BioMAP readout fold decrease,[1]; 1.48 µM,0.9933 ± 0.0058
same,BioMAP readout fold decrease,[1]; 4.44 µM,0.9934 ± 0.0085
same,BioMAP readout fold decrease,[1]; 13.3 µM,1.0272 ± 0.001
same,BioMAP readout fold decrease,[1]; 40 µM,1.1579 ± 0.0011
4H_VCAM1,BioMAP readout fold decrease,[1]; 1.48 µM,0.977 ± 0.017
same,BioMAP readout fold decrease,[1]; 4.44 µM,0.978 ± 0.044
same,BioMAP readout fold decrease,[1]; 13.3 µM,1.06 ± 0.018
same,BioMAP readout fold decrease,[1]; 40 µM,2.2 ± 0.07
Oct_MLP_CIS,reporter fold induction,[2]; 0.091 µM,1.09
same,reporter fold induction,[2]; 0.274 µM,1.03
same,reporter fold induction,[2]; 0.823 µM,1.03
same,reporter fold induction,[2]; 2.469 µM,1.01
same,reporter fold induction,[2]; 7.407 µM,1.08
same,reporter fold induction,[2]; 22.22 µM,1.1
same,reporter fold induction,[2]; 66.67 µM,1.77
same,reporter fold induction,[2]; 200 µM,3.68
KF3CT_TIMP2,BioMAP readout fold decrease,[1]; 1.48 µM,1 ± 0.025
same,BioMAP readout fold decrease,[1]; 4.44 µM,0.978 ± 0.038
same,BioMAP readout fold decrease,[1]; 13.3 µM,1.08 ± 0.075
same,BioMAP readout fold decrease,[1]; 40 µM,2.5 ± 0.22
HNF4a_TRANS,reporter fold induction,[2]; 0.091 µM,1.1
same,reporter fold induction,[2]; 0.274 µM,1.42
same,reporter fold induction,[2]; 0.823 µM,0.883
same,reporter fold induction,[2]; 2.469 µM,1.11
same,reporter fold induction,[2]; 7.407 µM,1.1
same,reporter fold induction,[2]; 22.22 µM,1.07
same,reporter fold induction,[2]; 66.67 µM,0.715
same,reporter fold induction,[2]; 200 µM,0.473
CRE_CIS,reporter fold induction,[2]; 0.091 µM,1.08
same,reporter fold induction,[2]; 0.274 µM,1.03
same,reporter fold induction,[2]; 0.823 µM,1.01
same,reporter fold induction,[2]; 2.469 µM,0.951
same,reporter fold induction,[2]; 7.407 µM,1.11
same,reporter fold induction,[2]; 22.22 µM,1.17
same,reporter fold induction,[2]; 66.67 µM,2.03
same,reporter fold induction,[2]; 200 µM,3.21
BE3C_PAI1,BioMAP readout fold decrease,[1]; 1.48 µM,1.18 ± 0.056
same,BioMAP readout fold decrease,[1]; 4.44 µM,1.236 ± 0.012
same,BioMAP readout fold decrease,[1]; 13.3 µM,1.5 ± 0.03
same,BioMAP readout fold decrease,[1]; 40 µM,1.91 ± 0.13
KF3CT_ICAM1,BioMAP readout fold decrease,[1]; 1.48 µM,0.999 ± 0.092
same,BioMAP readout fold decrease,[1]; 4.44 µM,1.03 ± 0.037
same,BioMAP readout fold decrease,[1]; 13.3 µM,0.9245 ± 0.0078
same,BioMAP readout fold decrease,[1]; 40 µM,1.08 ± 0.062
BE3C_tPA,BioMAP readout fold decrease,[1]; 1.48 µM,0.995 ± 0.012
same,BioMAP readout fold decrease,[1]; 4.44 µM,0.805 ± 0.042
same,BioMAP readout fold decrease,[1]; 13.3 µM,1.1 ± 0.071
same,BioMAP readout fold decrease,[1]; 40 µM,1.59 ± 0.073
GATA_CIS,reporter fold induction,[2]; 0.091 µM,1
same,reporter fold induction,[2]; 0.274 µM,0.993
same,reporter fold induction,[2]; 0.823 µM,0.983
same,reporter fold induction,[2]; 2.469 µM,1.05
same,reporter fold induction,[2]; 7.407 µM,0.98
same,reporter fold induction,[2]; 22.22 µM,0.902
same,reporter fold induction,[2]; 66.67 µM,1.07
same,reporter fold induction,[2]; 200 µM,0.842
KF3CT_uPA,BioMAP readout fold decrease,[1]; 1.48 µM,1.016 ± 0.0099
same,BioMAP readout fold decrease,[1]; 4.44 µM,1.015 ± 0.01
same,BioMAP readout fold decrease,[1]; 13.3 µM,0.969 ± 0.012
same,BioMAP readout fold decrease,[1]; 40 µM,2.15 ± 0.47
4H_uPAR,BioMAP readout fold decrease,[1]; 1.48 µM,1.2 ± 0.045
same,BioMAP readout fold decrease,[1]; 4.44 µM,1.3 ± 0.038
same,BioMAP readout fold decrease,[1]; 13.3 µM,1.361 ± 0.0024
same,BioMAP readout fold decrease,[1]; 40 µM,2.33 ± 0.26
KF3CT_TGFb1,BioMAP readout fold decrease,[1]; 1.48 µM,1.03 ± 0.011
same,BioMAP readout fold decrease,[1]; 4.44 µM,1.044 ± 0.0031
same,BioMAP readout fold decrease,[1]; 13.3 µM,1.11 ± 0.021
same,BioMAP readout fold decrease,[1]; 40 µM,2.33 ± 0.15
hDFCGF_IP10,BioMAP readout fold decrease,[1]; 1.48 µM,1.1 ± 0.1
same,BioMAP readout fold decrease,[1]; 4.44 µM,1.073 ± 0.0033
same,BioMAP readout fold decrease,[1]; 13.3 µM,1.33 ± 0.037
same,BioMAP readout fold decrease,[1]; 40 µM,5.47 ± 0.25
